Experimental findings from PubChem BioAssay (EPA / NIEHS) are described below.

Assay [1] in a line: APR_HepG2_NuclearSize_72hr: Apredica 72-hour HepG2 Assay for Nuclear Size (AID 2282925). The settings on record: high-content imaging, actives raise or lower the signal. Summed up: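 HepG2; cpd 0.39–200 uM, 10 conc, duplicate; 72 h; DMSO 0.5% v/v; fix 3.7% formaldehyde 30 min RT; Triton permeabilization; Hoechst 2 ug/mL; HCS imaging 20x; nuclear diameter; gain/loss fit vs DMSO.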

The nature of assay [2]: ATG_CRE_CIS: Attagene CIS-FACTORIAL HepG2 Assay for human cAMP Responsive Element (CRE) binding protein 3 (AID 2282926). As to conditions: HepG2 CRE cis-reporter, Attagene multiplexed mRNA; actives raise or lower the signal. The method, boiled down: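 We dosed HepG2 cells bearing multiple cis-promoter reporter units for 24 h and measured reporter mRNA by RT-PCR with capillary electrophoresis detection. Bidirectional concentration-response fitting used DMSO as negative control.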

Assay [3] deals with CCAAT/enhancer-binding protein beta (Homo sapiens) (UniProt P17676). As to the kind of experiment: ATG_C_EBP_CIS: Attagene CIS-FACTORIAL HepG2 Assay for human CCAAT/Enhancer Binding Protein (C/EBP) beta (AID 2282927). The settings on record: HepG2 Attagene cis-factorial transcription factor reporter; actives raise or lower the signal. Summed up:
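Changes in reporter mRNA, rather than exogenous chimeric receptor activity, reflect native C/EBP signalling in transfected HepG2 cells dosed for 24 h; transcripts are detected by RT-PCR and capillary electrophoresis.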

Assay [4] can be described thus: ATG_CMV_CIS: Attagene CIS-FACTORIAL HepG2 Assay for human CMV (Internal Marker) (AID 2282928).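 Also: endpoint acts as a background internal control marker rather than a target.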 The settings on record: HepG2 CMV promoter reporter, transcription factor profiling; actives raise or lower the signal. Summed up: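 CMV internal-marker background readout in transiently transfected HepG2 cells bearing cis-regulated reporter units. Reporter mRNA is measured 24 h after dosing by RT-PCR and capillary electrophoresis, with bidirectional fitting against DMSO.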

In assay [5] the target is Aryl hydrocarbon receptor (Homo sapiens) (UniProt P35869). As to the kind of experiment: ATG_Ahr_CIS: Attagene CIS-FACTORIAL HepG2 Assay for human Aryl Hydrocarbon Receptor (Ahr) (AID 2282930). As to conditions: HepG2 AhR cis-factorial reporter transcription; actives raise or lower the signal. The method, boiled down:
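HepG2, transient MRTU (cis) transfection, 24 h exposure. RNA → cDNA → PCR → 6-FAM primer extension → HpaI 2 h 37 C → CE. Fit: bidirectional, DMSO baseline.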

Assay [6] in a line: ATG_AP_1_CIS: Attagene CIS-FACTORIAL HepG2 Assay for human Activator Protein 1 (AP-1) (AID 2282931). As to conditions: HepG2 Attagene cis-factorial AP-1 reporter mRNA; actives raise or lower the signal. Summed up:
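We transfected HepG2 cells transiently with a set of cis-regulated reporter transcription units, dosed them for 24 h, and quantified reporter mRNA via RT-PCR and capillary electrophoresis, scoring gain or loss of signal relative to DMSO.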

Assay [7] is described as follows: ATG_BRE_CIS: Attagene CIS-FACTORIAL HepG2 Assay for human Bone Morphogenetic Protein (BMP) Response Element (BRE) (AID 2282933). As to conditions: HepG2 BMP response element reporter, Attagene transcription factor profiling; actives raise or lower the signal. Summed up:
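Endogenous transcription factor activity at a BMP response element was monitored in transfected HepG2 cells 24 h after dosing. Fluorescent RT-PCR products were resolved by capillary electrophoresis, and activity was fitted in both directions versus DMSO.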

For assay [8], the target named is Retinoic acid receptor alpha (Homo sapiens) (UniProt P10276). As to the kind of experiment: ATG_DR5_RAR_CIS: Attagene CIS-FACTORIAL HepG2 Assay for human Retinoic Acid Receptor Alpha (RARE), DR5 submotif (AID 2282934). The settings on record: HepG2 Attagene cis-factorial RARE DR5 reporter, mRNA; actives raise or lower the signal. Summed up:
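HepG2, transient cis-reporter transfection, 24 h exposure. mRNA readout: RT-PCR, FAM label, HpaI cut, capillary electrophoresis. DMSO baseline, gain/loss fitting.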

Assay [9] has as its target Transcription factor E2F1 (Homo sapiens) (UniProt Q01094). As to the kind of experiment: ATG_E2F_CIS: Attagene CIS-FACTORIAL HepG2 Assay for human E2F Transcription Factor 1 (AID 2282935). As to conditions: HepG2 Attagene cis-reporter, E2F reporter RNA transcripts; actives raise or lower the signal. Summed up: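 Cis-element reporter mRNA induction in transiently transfected HepG2, 24 h exposure. Activity fitted in both directions relative to DMSO negative control.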

Assay [10] is described as follows: ATG_E_Box_CIS: Attagene CIS-FACTORIAL HepG2 Assay for human Enhancer Box (E-box) (AID 2282936). The settings on record: HepG2 E-box cis-reporter transcription, actives raise or lower the signal. The method, boiled down:
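Cells: HepG2 (human liver), transient MRTU transfection. Exposure 24 h. RNA → oligo(dT) RT → PCR → 6-FAM label → HpaI → CE. Activity fitted both directions relative to DMSO.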

The nature of assay [11]: ATG_M_61_CIS: Attagene CIS-FACTORIAL HepG2 Assay for M61 Transcription Factor (Internal Marker) (AID 2282937). The settings on record: HepG2 Attagene CIS-FACTORIAL M61 internal marker reporter; actives raise or lower the signal. The method, boiled down:
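Multiplexed reporter mRNA assay, HepG2 human hepatoma cells, 24 h treatment. Signal: FAM-labelled, HpaI-digested RT-PCR fragments by CE. Fit: bidirectional, baseline DMSO.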

Assay [12] can be described thus: ATG_EGR_CIS: Attagene CIS-FACTORIAL HepG2 Assay for human Early Growth Response 1 (EGR1) (AID 2282938). The settings on record: HepG2 Attagene CIS-FACTORIAL EGR reporter mRNA; actives raise or lower the signal. The method, boiled down:
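Multiplexed cis-reporter system in human hepatoma HepG2 cells, transiently transfected. Cells are dosed for 24 h; reporter transcripts are amplified, fluorescently tagged and sized by capillary electrophoresis, with DMSO as negative control.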

Assay [13] in a line: ATG_M_19_CIS: Attagene CIS-FACTORIAL HepG2 Assay for M19 Transcription Factor (Internal Marker) (AID 2282939). The settings on record: HepG2 Attagene CIS-FACTORIAL M19 internal marker reporter; actives raise or lower the signal. Summed up:
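Background-control endpoint from a multiplexed HepG2 reporter panel. Cells carrying cis-regulated reporter constructs are treated 24 h, then reporter transcripts are amplified, fluorescently labelled and sized by capillary electrophoresis. DMSO defines baseline.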

The nature of assay [14]: ATG_Ets_CIS: Attagene CIS-FACTORIAL HepG2 Assay for human Erythroblast Transformation Specific (ETS) (AID 2282941). As to conditions: HepG2 ETS cis-reporter transcription, actives raise or lower the signal. Summed up:
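HepG2 cells transfected with multiple cis-regulated reporter units measuring endogenous ETS-driven transcription, 24 h after dosing. Reporter mRNA quantified by RT-PCR with capillary electrophoresis; bidirectional fit relative to DMSO.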

The nature of assay [15]: ATG_FoxO_CIS: Attagene CIS-FACTORIAL HepG2 Assay for human Forkhead box O (FoxO) (AID 2282943). As to conditions: HepG2 Attagene cis-reporter, FoxO element, mRNA; actives raise or lower the signal. The method, boiled down: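 Human hepatoma HepG2 cells carry transiently introduced reporter transcription units controlled by cis promoter elements. Chemical treatment lasted 24 h, and mRNA signal was compared with DMSO.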

A short description of assay [16]: ATG_GATA_CIS: Attagene CIS-FACTORIAL HepG2 Assay for human GATA Binding Protein (AID 2282944). As to conditions: HepG2 GATA cis-element reporter, Attagene multiplex mRNA; actives raise or lower the signal. The method, boiled down:
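Endogenous transcription factor activity was captured through cis-promoter-driven reporters in transfected HepG2 cells. After 24 h exposure, reporter transcripts were quantified by RT-PCR with fluorescent capillary electrophoresis, and responses fitted both directions against DMSO.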

A short description of assay [17]: ATG_DR4_LXR_CIS: Attagene CIS-FACTORIAL HepG2 Assay for human Liver X Receptor (LXR), DR4 submotif (AID 2282929). The settings on record: HepG2 Attagene DR4 cis-reporter, mRNA transcription; actives raise or lower the signal. Summed up: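 Transiently transfected HepG2 liver cells; cis-regulated reporters; 24 h dosing. RT-PCR plus CE read-out of reporter mRNA. DMSO baseline, bidirectional curve fitting.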

Assay [18] is described as follows: ATG_AP_2_CIS: Attagene CIS-FACTORIAL HepG2 Assay for human Activator Protein 2 (AP-2) (AID 2282932). The settings on record: HepG2 AP-2 cis-reporter, Attagene transcription factor profiling; actives raise or lower the signal. The method, boiled down:
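HepG2, transient MRTU transfection, cis-regulated reporters; 24 h compound exposure; RNA isolated, RT-PCR, 6-FAM labelling, HpaI digest, CE fluorescence. DMSO = negative control/baseline, bidirectional fit.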

The nature of assay [19]: ATG_ERE_CIS: Attagene CIS-FACTORIAL HepG2 Assay for Estrogen Response Element (ERE) (AID 2282940). The settings on record: HepG2 ERE cis-reporter, Attagene RNA transcript; actives raise or lower the signal. The method, boiled down:
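Cells used were human hepatoma HepG2, transfected with multiple reporter transcription units under cis-regulatory promoters. Reporter mRNA, read 24 h post-dosing via fluorescent RT-PCR products on capillary electrophoresis, was fitted bidirectionally relative to DMSO.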

The target of assay [20] is Hepatocyte nuclear factor 3-beta (Homo sapiens) (UniProt Q9Y261). As to the kind of experiment: ATG_FoxA2_CIS: Attagene CIS-FACTORIAL HepG2 Assay for human Forkhead box A2 (FOXA2) (AID 2282942). As to conditions: HepG2 cis-reporter transcription factor activity, 24 h; actives raise or lower the signal. Summed up: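 Multiplexed cis-element reporter assay in transiently transfected HepG2. Twenty-four hours post-dosing, RNA was reverse-transcribed, amplified, FAM-labelled, HpaI-digested and separated by CE. Activity gain or loss relative to DMSO.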

As a reminder, the AC50 is the concentration giving half of the maximal activity seen.

Values joined by “and” are separate entries in the source; they are usually repeats but may differ in a detail not shown here. Equal values may be shown once. Some compounds were tested as several samples or in several runs, with calls that do not always agree. Active and inactive are the calls of the source. The calls were made as follows: active = hit-call score of the fitted dose curve at least 0.9, where 1 is the maximum; inactive = score below 0.9.

CCAAT/enhancer-binding protein beta (Homo sapiens), sequence (P17676 whole entry, looked up): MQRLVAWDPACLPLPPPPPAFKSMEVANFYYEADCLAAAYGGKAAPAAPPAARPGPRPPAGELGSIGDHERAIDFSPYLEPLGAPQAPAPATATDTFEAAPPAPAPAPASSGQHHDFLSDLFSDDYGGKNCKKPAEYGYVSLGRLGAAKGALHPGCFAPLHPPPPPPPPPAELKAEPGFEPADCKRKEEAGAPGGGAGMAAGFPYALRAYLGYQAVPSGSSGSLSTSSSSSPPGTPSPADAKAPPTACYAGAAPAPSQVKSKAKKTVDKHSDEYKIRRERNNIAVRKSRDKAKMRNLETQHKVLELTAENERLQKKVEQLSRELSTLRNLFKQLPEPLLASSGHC
Hepatocyte nuclear factor 3-beta (Homo sapiens), sequence (Q9Y261 whole entry, looked up): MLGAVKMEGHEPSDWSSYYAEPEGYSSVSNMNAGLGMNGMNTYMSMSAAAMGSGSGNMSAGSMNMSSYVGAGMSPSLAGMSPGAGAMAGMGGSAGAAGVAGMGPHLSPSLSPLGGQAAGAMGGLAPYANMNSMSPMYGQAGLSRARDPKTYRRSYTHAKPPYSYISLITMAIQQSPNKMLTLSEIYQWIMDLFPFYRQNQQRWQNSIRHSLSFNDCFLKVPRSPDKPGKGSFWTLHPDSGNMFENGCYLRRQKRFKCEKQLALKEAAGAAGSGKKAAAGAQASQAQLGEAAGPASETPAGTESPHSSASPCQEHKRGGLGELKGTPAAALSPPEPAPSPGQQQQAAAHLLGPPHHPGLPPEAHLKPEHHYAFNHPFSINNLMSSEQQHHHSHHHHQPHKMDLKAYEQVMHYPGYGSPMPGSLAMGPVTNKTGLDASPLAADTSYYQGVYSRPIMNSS
Aryl hydrocarbon receptor (Homo sapiens), sequence (P35869 whole entry, looked up): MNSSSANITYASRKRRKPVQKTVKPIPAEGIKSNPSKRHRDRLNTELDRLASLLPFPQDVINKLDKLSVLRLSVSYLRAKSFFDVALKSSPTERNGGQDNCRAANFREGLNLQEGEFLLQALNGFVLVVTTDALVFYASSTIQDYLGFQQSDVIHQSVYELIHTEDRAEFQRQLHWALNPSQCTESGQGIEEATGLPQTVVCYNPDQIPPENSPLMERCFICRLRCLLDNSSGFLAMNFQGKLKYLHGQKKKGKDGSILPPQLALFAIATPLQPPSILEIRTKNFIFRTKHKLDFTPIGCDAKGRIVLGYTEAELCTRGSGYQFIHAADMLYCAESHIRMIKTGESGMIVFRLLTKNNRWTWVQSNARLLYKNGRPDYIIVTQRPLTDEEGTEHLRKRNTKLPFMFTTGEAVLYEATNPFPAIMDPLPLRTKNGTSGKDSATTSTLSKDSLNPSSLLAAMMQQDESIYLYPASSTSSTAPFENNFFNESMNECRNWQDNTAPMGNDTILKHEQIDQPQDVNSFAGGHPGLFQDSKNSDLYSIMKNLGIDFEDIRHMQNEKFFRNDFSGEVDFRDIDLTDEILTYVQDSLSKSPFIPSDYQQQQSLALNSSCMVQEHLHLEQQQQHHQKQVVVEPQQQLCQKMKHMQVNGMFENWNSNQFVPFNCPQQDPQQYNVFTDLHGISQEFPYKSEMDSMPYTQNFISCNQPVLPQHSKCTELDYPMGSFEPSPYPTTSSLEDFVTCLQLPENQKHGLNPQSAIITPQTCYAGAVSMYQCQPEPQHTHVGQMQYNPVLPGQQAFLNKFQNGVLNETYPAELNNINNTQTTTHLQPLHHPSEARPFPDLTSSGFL
Transcription factor E2F1 (Homo sapiens), sequence (Q01094 whole entry, looked up): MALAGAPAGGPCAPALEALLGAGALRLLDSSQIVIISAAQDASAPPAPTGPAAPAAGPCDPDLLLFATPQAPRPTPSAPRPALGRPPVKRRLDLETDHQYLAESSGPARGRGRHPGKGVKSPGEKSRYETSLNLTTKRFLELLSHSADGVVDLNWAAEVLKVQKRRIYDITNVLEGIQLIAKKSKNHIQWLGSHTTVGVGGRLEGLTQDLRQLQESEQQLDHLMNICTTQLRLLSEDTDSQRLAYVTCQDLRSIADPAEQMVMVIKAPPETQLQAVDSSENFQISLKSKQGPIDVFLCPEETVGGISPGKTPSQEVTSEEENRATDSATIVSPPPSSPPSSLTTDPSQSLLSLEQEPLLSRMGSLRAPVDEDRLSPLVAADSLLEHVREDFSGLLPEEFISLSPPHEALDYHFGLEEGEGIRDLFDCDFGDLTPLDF
Retinoic acid receptor alpha (Homo sapiens), sequence (P10276 whole entry, looked up): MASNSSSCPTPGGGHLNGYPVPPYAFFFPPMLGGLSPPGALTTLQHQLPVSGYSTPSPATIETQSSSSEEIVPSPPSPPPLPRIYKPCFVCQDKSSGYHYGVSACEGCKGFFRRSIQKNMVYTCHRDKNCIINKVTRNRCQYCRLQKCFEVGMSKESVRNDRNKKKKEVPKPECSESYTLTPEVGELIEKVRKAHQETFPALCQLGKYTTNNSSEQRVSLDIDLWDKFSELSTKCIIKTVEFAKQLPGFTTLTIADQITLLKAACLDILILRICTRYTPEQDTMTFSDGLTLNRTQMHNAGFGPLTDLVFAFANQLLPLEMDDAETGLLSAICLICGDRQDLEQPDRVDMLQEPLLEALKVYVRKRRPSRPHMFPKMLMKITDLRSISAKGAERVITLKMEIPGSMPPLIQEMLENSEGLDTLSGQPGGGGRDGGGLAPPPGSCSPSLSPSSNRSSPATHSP

As to `C#C[C@]1(O)CC[C@H]2[C@@H]3CCC4=CC(=O)CC[C@@H]4[C@H]3CC[C@@]21C`, the outcome in [1], in assay [2], in assay [3], in assay [4], in [5] and in assay [6] was inactive. Further, the call in assay [7], in assay [8], in [9], in assay [10], in assay [11] and in assay [12] was inactive. Besides, the result in [13], in [14], in assay [15] and in assay [16] was inactive. The AC50 in [5] is 71.5 µM (active) and 50 µM (active).
As to `FC(F)(I)C(F)(F)C(F)(F)C(F)(F)C(F)(F)C(F)(F)I`, the compound was classed as inactive in [2], in assay [3], in assay [17], in [5], in assay [6] and in assay [18]. Besides, the call in assay [7], in [8], in assay [9], in assay [10], in assay [11] and in [20] was inactive. Also, the outcome in assay [16] was inactive. Moreover, the AC50 in [4] was 9.48 µM (active); in assay [12] it was 16.4 µM (active); in assay [19], 0.0192 µM (active); in assay [14], 18.3 µM (active); in assay [15] it was 17.4 µM (active).
Consider `C[C@@H]1C[C@H]2[C@@H]3CCC4=CC(=O)C=C[C@]4(C)[C@@]3(F)[C@@H](O)C[C@]2(C)[C@@]1(O)C(=O)COP(=O)(O)O`, for which the AC50 in assay [1] is 1.84 µM (active). Moreover, the outcome in assay [2], in [3], in [4], in assay [17], in assay [5] and in assay [6] was inactive. Further, the compound was classed as inactive in assay [18], in assay [7], in assay [9], in assay [10], in [11] and in assay [12]. The call in assay [13], in [19], in [14], in assay [20], in assay [15] and in [16] was inactive.
Turning to `CC(O)C(=O)O` (stereo unspecified), the compound was called inactive in assay [2], in assay [3], in assay [4], in assay [17], in [5] and in assay [6]. Further, the call in [7], in assay [8], in assay [9], in assay [10], in assay [11] and in [12] was inactive. The compound was classed as inactive in [19], in [20], in assay [15] and in [16].
Take `CN1CCC[C@H]1c1cccnc1`: the call in [1], in [2], in assay [3], in assay [4], in assay [17] and in [5] was inactive. For the same compound, the call in assay [6], in [7], in assay [9], in [10], in [11] and in assay [12] was inactive. In addition, the compound was called inactive in assay [13], in assay [19], in assay [20], in assay [15] and in [16]. Further, the AC50 in [19] was 49.4 µM (active).
`Oc1cc2ccccc2c2ccccc12`: the outcome in [1], in assay [2], in [3], in assay [4], in [17] and in [5] was inactive. In addition, the call in assay [6], in assay [7], in [8], in [9], in assay [10] and in [11] was inactive. Further, the call in assay [12], in assay [13], in [19], in [20], in assay [15] and in [16] was inactive.
